# Assay outcomes as filed in PubChem BioAssay.
# The list is not random: actives were taken first. Their share in the collection is about 22%.
# cytoskel mod – modifiers of F-actin cytoskeleton organization, primary screen, imaging, HUVEC, phalloidin staining, high-content imaging | HUVEC TNFa F-actin phalloidin imaging | inhibition, % at 2 µM | 91,000 tested, 0.18% active | AID 836, 2007;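 active = inhibition above the batch mean plus 3 SD and confirmed as a hit by visual image inspection, cut at about 30% in these data, passing the limit was not always enough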
# E-sel TNF inh – E-selectin induction blockers in HUVEC – imaging, immunofluorescence, high content, primary screen; HUVEC TNFa-induced E-selectin immunofluorescence; inhibition, % at 2 µM; 120,000 tested, 0.71% active; AID 1246, 2008;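 active = inhibition above the batch mean plus 3 SD, and confirmed as a hit on visual image review, cut at about 43% in these data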;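 also: 0% = TNF-stimulated DMSO wells and 100% = unstimulated control wells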
# CYP2C19 inh – blockers of cytochrome P450 2C19 activity – biochemical, luminescence, ADME assay, primary screen; 96,000 tested, 21% active; P33261; inhibition, % at 5 µM; CYP2C19 Supersomes, luciferin-H EGE luminescence, 30 min;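 active = CYP2C19 inhibition above a set limit at 5 µM in the primary screen, cut at about 50% in these data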;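 also: plate controls were negative control wells for no effect and 2.5 mM tranylcypromine positive control for full effect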
# Target sequence (P33261 whole entry, looked up): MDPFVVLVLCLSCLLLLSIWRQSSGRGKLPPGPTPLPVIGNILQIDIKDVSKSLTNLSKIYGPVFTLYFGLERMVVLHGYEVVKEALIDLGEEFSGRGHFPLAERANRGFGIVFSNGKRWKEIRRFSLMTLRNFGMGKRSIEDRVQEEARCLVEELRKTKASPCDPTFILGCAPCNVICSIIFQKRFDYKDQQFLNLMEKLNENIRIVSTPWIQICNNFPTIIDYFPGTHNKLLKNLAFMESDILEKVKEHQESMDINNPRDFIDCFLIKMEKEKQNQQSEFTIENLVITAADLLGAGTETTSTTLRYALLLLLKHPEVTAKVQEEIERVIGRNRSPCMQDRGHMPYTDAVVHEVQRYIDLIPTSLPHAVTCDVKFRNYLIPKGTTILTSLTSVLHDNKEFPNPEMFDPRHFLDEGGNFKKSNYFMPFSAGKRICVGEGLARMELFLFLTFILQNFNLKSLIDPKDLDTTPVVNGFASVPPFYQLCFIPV
# CYP2C9 activ – human CYP2C9 activators, primary screen, biochemical, luminescence. Cytochrome P450 2C9 (Homo sapiens), P11712. recombinant CYP2C9, luciferin-H conversion; stronger effect = higher value; factor 1 = untreated enzyme, 0 = blocked. activation factor at 5 µM. 96,000 tested, 1.4% active. AID 1024, 2008;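 active = activation factor of 2 or more for CYP2C9 at a 5 µM dose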;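 also: 0 = sulfaphenazole-blocked wells and 1 = vehicle-only wells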
# CYP2C19 act – human CYP2C19 activators, primary screen, biochemical, luminescence | recombinant CYP2C19, luciferin-H EGE luminescence; stronger effect = higher value; 0 = fully inhibited enzyme, 1 = untreated enzyme | 96,000 tested, under 10 active | activation factor at 5 µM | Cytochrome P450 2C19 (Homo sapiens), P33261 | AID 1025, 2008;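 active = activation factor of at least 2 at 5 µM in the primary screen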;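 also: 0 = wells with 2.5 mM tranylcypromine and 1 = vehicle-only wells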
# CYP2C9 inhib – blockers of cytochrome P450 2C9 activity – biochemical, luminescence, ADME assay, primary screen. P11712. CYP2C9 Supersomes, luciferin-H conversion. inhibition, % at 5 µM. 96,000 tested, 20% active. AID 777, 2007;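 active = blocking of liver enzyme CYP2C9 beyond about 50% at 5 µM, limit read from the data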
# An asterisk follows results filed as active; nt = no result given.
SMILES,cytoskel mod,E-sel TNF inh,CYP2C19 inh,CYP2C9 activ,CYP2C19 act,CYP2C9 inhib
O=C(Nc1ccc(C(F)(F)F)cc1)c1cccn(Cc2ccc3c(c2)OC(F)(F)O3)c1=O,-8.6,16.8,-18.3,0.9,1.2,11.6
N#Cc1ccccc1Cn1cc(C(=O)c2ccco2)c2ccccc21,26.0,8.8,66.1*,0.4,0.3,55.5*
O=C(O)Cn1cc(C(=O)c2ccccc2)c2ccccc21,5.1,-13.5,-7.7,1,1.1,-2.1
CC(=O)N1CCCSC1=Nc1ccccc1,nt,22.9,nt,nt,nt,nt
CC(C)C/C(=N/O)c1c[nH]c2ccccc12,7.3,nt,77.3*,0.4,0.2,58.9*
CCC(=NCc1ccco1)c1c(O)n(-c2ccccc2)c(=O)[nH]c1=O,-8.4,-4.4,54.0*,0.9,0.5,8.4
CSCCC(N=Cc1c(O)n(-c2ccc(Br)cc2)c(=O)[nH]c1=O)C(=O)OC(C)(C)C (stereo unspecified),-7.5,2.2,-1.9,1.6,1,-56.3
CCCN1CCC2(CC1)NC(CO)(CO)CO2,-4.7,8.2,nt,nt,nt,nt
CCCNS(=O)(=O)c1ccc(OCC(=O)N2CCN(Cc3ccccc3)CC2)cc1,-28.0,-16.9,22.4,0.5,0.8,51.8*
Cn1nc(-c2ccc(OCC(=O)N3CCN(Cc4ccccc4)CC3)cc2)c2ccccc2c1=O,13.7,2.4,80.2*,0.2,0.2,78.8*
O=C(c1ccco1)c1cn(Cc2ccccc2Cl)c2ccccc12,0.8,19.6,-26.9,0.1,1.3,89.3*
CC(C)Oc1cccc(NC(=O)c2cccn(Cc3ccc4c(c3)OC(F)(F)O4)c2=O)c1,nt,nt,24.6,0.2,0.8,84.2*
CC(=NCc1ccco1)c1c(O)n(-c2ccccc2)c(=O)[nH]c1=O,8.4,7.0,56.5*,0.9,0.4,11.8
O=C(COc1ccc(Cl)cc1)N1CCN(C/C=C/c2ccccc2)CC1,-7.0,22.7,4.0,0.8,1,23.5
CC(=NCc1ccc(F)cc1)c1c(O)n(C)c(=O)n(C)c1=O,19.5,-13.3,35.9,0.9,0.6,12.2
CCOc1cc(C=C2C(=O)NC(=O)NC2=O)cc([N+](=O)[O-])c1O,nt,-3.4,nt,nt,nt,nt
Cc1cccc(C)c1NC(=O)c1cccn(Cc2ccc3c(c2)OC(F)(F)O3)c1=O,-7.2,-10.4,68.2*,0.7,0.3,33.9
O=C(Nc1cccc(C(F)(F)F)c1)c1cccn(Cc2ccc3c(c2)OC(F)(F)O3)c1=O,-16.0,-3.7,20.4,0.4,0.8,64.8*
CCn1cc(C(=O)c2cccs2)c2ccccc21,-5.3,14.5,10.9,3.1*,0.9,-208.7
CC(C)NS(=O)(=O)c1ccc(OCC(=O)N2CCN(Cc3ccccc3)CC2)c(Cl)c1,-0.3,6.1,54.0*,0.3,0.5,71.4*
O=C(c1ccco1)c1cn(Cc2ccccc2)c2ccccc12,nt,20.5,92.7*,0.1,0.1,92.8*
Cn1cccc1CN1CCN(C(=O)COc2ccccc2)CC1,-2.3,6.3,6.8,1,0.9,0.9
CC1CN=C(Nc2ccc(N(C)C)cc2)S1 (stereo unspecified),2.8,13.3,56.1*,1,0.4,3.1
CCOP(=O)(OCC)C(NC(C)=O)C(Cl)(Cl)Cl (stereo unspecified),8.7,-3.0,13.5,0.6,0.9,37.6
CC(Cc1ccccc1Sc1ccccc1O)N(C)C (stereo unspecified),3.5,-4.5,61.0*,0.8,0.4,21.3
SMILES,cytoskel mod,E-sel TNF inh,CYP2C19 inh,CYP2C9 activ,CYP2C19 act,CYP2C9 inhib
CC(C)Oc1ccc(Cc2c(O)[nH]c(=O)[nH]c2=O)cc1,0.3,2.5,-9.0,1.1,1.1,-5.6
O=C(COc1ccc2ccccc2c1)N1CCN(CC2CC3C=CC2C3)CC1 (stereo unspecified),19.3,21.6,14.6,0.7,0.9,27.0
COc1ccccc1-n1c(CNCC2CCCO2)nc2ccccc2c1=O (stereo unspecified),nt,0.0,nt,nt,nt,nt
CCOC(=O)CNC(=O)CSP(=S)(OCC)OCC,nt,nt,96.4*,0.3,0,69.6*
COc1ccc(OC(=O)N(C)C)c(CN(C)C)c1,6.2,2.4,-11.5,1,1.1,3.9
CCOP(=O)(C#CC(C)(C)C)C(O)(c1ccccc1)C(F)(F)F (stereo unspecified),-10.3,-13.2,-24.5,1.3,1.2,-28.6
CC1CCCC(NC(=O)COC(=O)Cc2ccccc2)C1C (stereo unspecified),10.9,21.1,23.5,1.2,0.8,-23.1
CC12CN3CC(C)(CN(C1)C3c1cccs1)C2O (stereo unspecified),-21.3,9.0,58.2*,1.1,0.4,-7.8
CCC(=O)c1cn(Cc2ccccc2C#N)c2ccccc12,-2.8,3.5,76.4*,0.5,0.2,51.5*
CC1CCC(NCCc2ccc3c(c2)OCO3)CC1 (stereo unspecified),3.8,-7.6,46.6,1.1,0.5,-12.3
O=C(COC(=O)Cc1ccccc1)Nc1ncc(Cl)cc1Cl,9.1,-7.2,57.7*,0.8,0.4,15.5
